Results on 36 molecules are retold here after PubChem BioAssay (NCATS).

Where “and” joins values, the source holds several entries; their conditions need not be identical. Equal values may be shown once. Results filed as inconclusive are left out. Entries that show only a call come without a potency. Calls of active or inactive are those of the source. The call rests on the fitted dose curve; in most records, active means well fitted curve in the direction sought with a large enough effect; inconclusive means small, poorly fitted or top-dose-only effect, or another doubt; inactive means no such curve, though single readings can be large; an effect the other way counts as inactive or inconclusive.

A short description of one assay: qHTS of pediatric cancer cell lines to identify multiple opportunities for drug repurposing: Primary screen for Rh18 cells (AID 1347102). Further: nearly all actives have a fitted effect of over 65% in size. The note with it: Rh18 rhabdomyosarcoma viability, CellTiter-Glo luminescence, 48 h; series mostly up to 46 µM. The gist of the method:
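Cells (500-1,000/well) in growth media were settled 5 h at 37 degrees C, then given compounds for 48 h. Viability was read as CellTiter-Glo luminescence. Primary runs used MIPE at 11 points (0.78 nM-46 µM) and NPC at 8 points (0.59 nM-46 µM); follow-ups used 11 points.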
On to `NP(N)(=O)NC(=O)c1ccc(F)cc1`, for which the Potency entry was “inactive”.

As to `CCN(CC)CCOC(=O)C(O)(c1ccccc1)c1ccccc1`, the Potency entry is “inactive”.

As for `Cc1cccc(C)c1NC(=O)CN1CCCC1=O`, the Potency entry was “inactive”.

As to `CN1C(=S)CN=C(c2ccccc2)c2cc(Cl)ccc21`, the Potency entry is “inactive”.

For the molecule `N[C@@H]1C[C@H]1c1ccccc1`, the Potency result was “inactive”.

For the molecule `CC[N+](CC)(CC)CC`, the Potency result is “inactive”.

With `CCCC1CCCCN1` (stereo not given), the Potency entry was “inactive”.

As for `C#CCOC(C(=O)OCCN(C)C)(c1ccccc1)c1ccccc1`, the Potency entry was “inactive”.

As for `CN(C)CCc1ccc(O)cc1`, the Potency result was “inactive”.

With `CCN(C(C)=O)c1cccc(-c2ccnc3c(C#N)cnn23)c1`, the Potency result was “inactive”.

`CC(=O)Nc1cc([As](=O)(O)O)ccc1O`: the Potency entry is “inactive”.

Regarding `NCC1(CC(=O)O)CCCCC1`, the Potency result was “inactive”.

A further assay in a line: qHTS of pediatric cancer cell lines to identify multiple opportunities for drug repurposing: Primary screen for OHS-50 cells (AID 1347103). Further: nearly all actives have a fitted effect of over 40% in size. Further: potency means the concentration at half of the fitted maximal effect. As to conditions: OHS-50 osteosarcoma viability, CellTiter-Glo luminescence, 48 h; series mostly up to 57.3 µM. Summed up:
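Cells (500-1,000/well) rested 5 h, then received compounds for 48 h; metabolically active cells were measured by CellTiter-Glo luminescence. Final concentrations spanned up to 46 µM (MIPE, 11-point) or 0.59 nM-46 µM (NPC, 8-point) in primary screens, 11-point in follow-ups.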
In general terms: qHTS replaces the single test concentration by a dilution series.
In the case of `NN=C(N)N`, the Potency entry is “inactive”.

Turning to `CN1CCN(C(=O)O[C@H]2c3nccnc3C(=O)N2c2ccc(Cl)cn2)CC1`, the Potency entry is “inactive”.

Regarding `CC1NCCOC1c1ccccc1` (stereo not given), the Potency result was “inactive”.

As for `CCN(CC)C(=O)N[C@@H]1C=C2c3cccc4[nH]cc(c34)C[C@@H]2N(C)C1`, the Potency entry is “inactive”.

For `CCCC(C)(COC(N)=O)COC(=O)NC(C)C` (stereo not given), the Potency entry was “inactive”.

`O=[N+]([O-])c1cc([As](=O)(O)O)ccc1O`: the Potency entry was “inactive”.

With `CCC(C(N)=O)N1CCCC1=O` (stereo not given), the Potency result is “inactive”.

As for `C=C1CC[C@@]2(O)[C@H]3Cc4ccc(O)c5c4[C@@]2(CCN3CC2CC2)[C@H]1O5`, the Potency result is “inactive”.

On to `Nc1ccncc1`, for which the Potency entry is “inactive”.

Consider `CC(C)NCC(O)c1ccccc1Cl` (stereo not given), for which the Potency result was “inactive”.

Turning to `CCCN1CCC[C@@H]2Cc3nc(N)ncc3C[C@H]21`, the Potency entry was “inactive”.

Turning to `N[C@@H](Cc1ccc(N(CCCl)CCCl)cc1)C(=O)O`, the Potency is 9.78 µM (active) and 3.85 µM (active).

On to `CCCN1CCC[C@@H]2Cc3[nH]ncc3C[C@H]21`, for which the Potency entry is “inactive”.

In the case of `CC(=O)[C@H]1CC[C@H]2[C@@H]3CC[C@H]4C[C@](C)(O)CC[C@]4(C)[C@H]3CC[C@]12C`, the Potency result was “inactive”.

In the case of `Oc1cc(Cl)ccc1Oc1ccc(Cl)cc1Cl`, the Potency is 28.9 µM (active).

`N[C@@H](Cc1ccc(Oc2cc(I)c(O)c(I)c2)c(I)c1)C(=O)O`: the Potency entry is “inactive”.

In the case of `C#CCN(C)[C@H](C)Cc1ccccc1`, the Potency result was “inactive”.

On to `CC(C)(C)NCC(O)c1cc(Cl)c(N)c(Cl)c1` (stereo not given), for which the Potency entry is “inactive”.

Regarding `CC[C@@H](CO)NC(=O)[C@@H]1C=C2c3cccc4[nH]cc(c34)C[C@H]2N(C)C1`, the Potency entry was “inactive”.

Take `NP(N)(=O)NC(=O)c1ccc(F)cc1`: the Potency entry is “inactive”.

For the molecule `CCN(CC)CCOC(=O)C(O)(c1ccccc1)c1ccccc1`, the Potency result was “inactive”.

For the molecule `Cc1cccc(C)c1NC(=O)CN1CCCC1=O`, the Potency entry is “inactive”.

On to `CN1C(=S)CN=C(c2ccccc2)c2cc(Cl)ccc21`, for which the Potency entry was “inactive”.

As for `N[C@@H]1C[C@H]1c1ccccc1`, the Potency result was “inactive”.

Take `CC[N+](CC)(CC)CC`: the Potency entry was “inactive”.

In the case of `Fc1ccc(C(OCCN2CCN(CCCc3ccccc3)CC2)c2ccc(F)cc2)cc1`, the Potency was 10.9 µM (active) and 15.5 µM (active).

For `CCCC1CCCCN1` (stereo not given), the Potency result is “inactive”.

For `C#CCOC(C(=O)OCCN(C)C)(c1ccccc1)c1ccccc1`, the Potency result is “inactive”.

`CN(C)CCc1ccc(O)cc1`: the Potency result was “inactive”.

As for `CCN(C(C)=O)c1cccc(-c2ccnc3c(C#N)cnn23)c1`, the Potency result is “inactive”.

`CC(=O)Nc1cc([As](=O)(O)O)ccc1O`: the Potency entry is “inactive”.

Take `NCC1(CC(=O)O)CCCCC1`: the Potency entry was “inactive”.

A further assay in a line: qHTS of pediatric cancer cell lines to identify multiple opportunities for drug repurposing: Primary screen for RD cells (AID 1347104). Further: nearly all actives have a fitted effect of over 55% in size. Further: potency means the concentration at half of the fitted maximal effect. The note with it: RD rhabdomyosarcoma viability, CellTiter-Glo luminescence, 48 h; series mostly up to 46 µM. The gist of the method:
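Following a 5-hour attachment period, cells at 500-1,000/well received compounds and were cultured for 48 hours. CellTiter-Glo was added and luminescence read to estimate viable, metabolically active cells.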
Turning to `NN=C(N)N`, the Potency entry is “inactive”.

On to `CN1CCN(C(=O)O[C@H]2c3nccnc3C(=O)N2c2ccc(Cl)cn2)CC1`, for which the Potency result is “inactive”.

For the molecule `CC1NCCOC1c1ccccc1` (stereo not given), the Potency result is “inactive”.

Take `CC(C)=CC1C(C(=O)OCc2cccc(Oc3ccccc3)c2)C1(C)C` (stereo not given): the Potency result is “inactive”.

On to `NCCc1cc(O)c(O)cc1O`, for which the Potency entry was “inactive”.

For `CCN(CC)C(=O)N[C@@H]1C=C2c3cccc4[nH]cc(c34)C[C@@H]2N(C)C1`, the Potency entry is “inactive”.

Turning to `CCCC(C)(COC(N)=O)COC(=O)NC(C)C` (stereo not given), the Potency result is “inactive”.

For `O=[N+]([O-])c1cc([As](=O)(O)O)ccc1O`, the Potency entry is “inactive”.

Take `COc1ccc(C(=O)c2c(C)n(CCN3CCOCC3)c3ccccc23)cc1`: the Potency entry is “inactive”.

Consider `CCC(C(N)=O)N1CCCC1=O` (stereo not given), for which the Potency result is “inactive”.

Consider `C=C1CC[C@@]2(O)[C@H]3Cc4ccc(O)c5c4[C@@]2(CCN3CC2CC2)[C@H]1O5`, for which the Potency entry was “inactive”.

Regarding `Nc1ccncc1`, the Potency result is “inactive”.

Take `CC(C)NCC(O)c1ccccc1Cl` (stereo not given): the Potency result was “inactive”.

In the case of `CCCN1CCC[C@@H]2Cc3nc(N)ncc3C[C@H]21`, the Potency result is “inactive”.

Take `N[C@@H](Cc1ccc(N(CCCl)CCCl)cc1)C(=O)O`: the Potency entry is “inactive”.

On to `CCCN1CCC[C@@H]2Cc3[nH]ncc3C[C@H]21`, for which the Potency entry was “inactive”.

Regarding `CC(=O)[C@H]1CC[C@H]2[C@@H]3CC[C@H]4C[C@](C)(O)CC[C@]4(C)[C@H]3CC[C@]12C`, the Potency result is “inactive”.

Consider `Oc1cc(Cl)ccc1Oc1ccc(Cl)cc1Cl`, for which the Potency is 39.4 µM (active) and 23.7 µM (active).

As for `N[C@@H](Cc1ccc(Oc2cc(I)c(O)c(I)c2)c(I)c1)C(=O)O`, the Potency result was “inactive”.

Regarding `Clc1cccc(N2CCNCC2)c1`, the Potency entry is “inactive”.

Turning to `C#CCN(C)[C@H](C)Cc1ccccc1`, the Potency entry was “inactive”.

Turning to `CC(C)(C)NCC(O)c1cc(Cl)c(N)c(Cl)c1` (stereo not given), the Potency entry was “inactive”.

Turning to `CC[C@@H](CO)NC(=O)[C@@H]1C=C2c3cccc4[nH]cc(c34)C[C@H]2N(C)C1`, the Potency result is “inactive”.

Consider `NP(N)(=O)NC(=O)c1ccc(F)cc1`, for which the Potency result was “inactive”.

As to `CCN(CC)CCOC(=O)C(O)(c1ccccc1)c1ccccc1`, the Potency entry is “inactive”.

Take `Cc1cccc(C)c1NC(=O)CN1CCCC1=O`: the Potency entry was “inactive”.

Turning to `CN1C(=S)CN=C(c2ccccc2)c2cc(Cl)ccc21`, the Potency entry is “inactive”.

For the molecule `N[C@@H]1C[C@H]1c1ccccc1`, the Potency result was “inactive”.

Regarding `CC[N+](CC)(CC)CC`, the Potency entry was “inactive”.

On to `Fc1ccc(C(OCCN2CCN(CCCc3ccccc3)CC2)c2ccc(F)cc2)cc1`, for which the Potency is 26.4 µM (active) and 23.7 µM (active).

Turning to `CCCC1CCCCN1` (stereo not given), the Potency entry was “inactive”.

Consider `C#CCOC(C(=O)OCCN(C)C)(c1ccccc1)c1ccccc1`, for which the Potency result is “inactive”.

For the molecule `CN(C)CCc1ccc(O)cc1`, the Potency result is “inactive”.

Regarding `CCN(C(C)=O)c1cccc(-c2ccnc3c(C#N)cnn23)c1`, the Potency entry is “inactive”.

For `CC(=O)Nc1cc([As](=O)(O)O)ccc1O`, the Potency result was “inactive”.

`NCC1(CC(=O)O)CCCCC1`: the Potency result is “inactive”.
